From PubChem BioAssay AID1508600 (Functional Genomics Laboratory (NCATS/FGL), 2020)
About 3,700 (7%) of roughly 53,000 sequences were called active. The entries come from a sample that favours actives as a whole. A number with no mark means an inactive call.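 Rule for the calls: active = gene knockdowns whose robust z-score for IL-1 alpha signal is at least 2 or at most -2, so actives lie on both sides; inactive = the rest.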

Test: Components of the Cytosolic LPS Sensing Pathway: Gene Identification via Genome-wide siRNA Screen;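 note: robust z of the log signal after scaling to non-targeting control siRNA wells of the plate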
Details: RAW264.7 macrophages, IL-1a HTRF, actives lie on both sides, screened at 100 nM (by protocol), cells primed 5 h with Pam3CSK4 first
In short: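 Cells (RAW264.7, 1×10^4 per well) were transfected with siRNA at 100 nM and cultured 48h at 37 degrees C. Pam3CSK4 was added for 5 hours; LipidA transfection followed for 24 hour. IL-1a was then measured by HTRF.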

Which z-score does the source give for CCCUAAGCUCUGUUCCCAGTT against Olfr371 here?
The z-score was -0.561.

For GCUGAGUCCAUGUCUGUUGTT against Coro2a, which z-score is on record?
The z-score was -0.119.

Which z-score does the source give for CCUACUCGUCUCUUUCACCTT against Tlcd1 here?
Its z-score is 0.158.

For GGGAGGAAAUGAAUGAAUUTT against Gypc, which z-score is on record?
The z-score was 0.686.

Which z-score does the source give for GCGGGUAUGAUGGUACCUUTT against Pomt2 here?
The z-score was 1.39.

For GGUCUCAGUUGGAAUUAUUTT against Pds5a, which z-score is on record?
Its z-score is -0.806.

With GGUGGAGUUUCUCAAAAGCTT against Kcnc3 as the sequence, how does the z-score read?
Its z-score is 0.0264.

Which z-score does the source give for GUUGUCCAUAUCAUGUUUGTT against Olfr569 here?
Its z-score is 1.28.

With GGGUAACACCUCAAGUUCATT against Rhag as the sequence, how does the z-score read?
Its z-score is 2.33 (active).

With “GGUCCAGAGAAGGCAAGCUTT against Elf3” as the sequence, how does the z-score read?
Its z-score is 5.87 (active).

With GGAAAUAUGAUAGAAUGCCTT against Pramel32 as the sequence, how does the z-score read?
Its z-score is 0.17.

Which z-score does the source give for GGCAGACUCUGCCUACUUATT against Utf1 here?
The z-score was 1.01.

Which z-score does the source give for GGACCGCCUUCAACAACAATT against Tpgs1 here?
Its z-score is 2.68 (active).

Which z-score does the source give for GGAAUCUCACCAAUCCAAATT against Rab14 here?
The z-score was -0.364.

Which z-score does the source give for GGCUGCCUAACUGAUAACATT against Inpp4b here?
Its z-score is 0.24.

With GCAUACGAUGGGAAUUGUATT against Wdr5b as the sequence, how does the z-score read?
The z-score was -1.6.

With GGUGUGUAAUGUGCGUGAGTT against Ephb3 as the sequence, how does the z-score read?
Its z-score is 1.11.

For “CCAUAUAACUGCCAAUAAUTT against Ankrd7”, which z-score is on record?
The z-score was -2.02 (active).

Which z-score does the source give for GGAUAUCACAUAGCAUCGGTT against 1700025G04Rik here?
The z-score was -0.742.

With GGAACUUGUACAAAUAGGATT against Lpcat1 as the sequence, how does the z-score read?
The z-score was 0.587.

Which z-score does the source give for GGACCAUGAGGGAAUACAGTT against Bdkrb2 here?
The z-score was 4.91 (active).

Which z-score does the source give for GGUGUUUGCCUCAGAAAUCTT against Cdk17 here?
Its z-score is -0.676.

Which z-score does the source give for GGCUACCUACAGCACCAACTT against Esyt1 here?
The z-score was -1.58.

Which z-score does the source give for GGAUCAGUACCUGUGAUGGTT against Adamdec1 here?
The z-score was -2.07 (active).

Which z-score does the source give for GCCUCUUAUUUGGUUACGATT against Best3 here?
Its z-score is 0.605.

For UUGACUCACCUUCCGAGGUTT against Lce1a1, which z-score is on record?
The z-score was 0.0827.

Which z-score does the source give for GCCAAUCUCUGCUAGAUACTT against Slc46a1 here?
Its z-score is 0.447.

For GGUCUGAUUCACCAUAAUUTT against Sspn, which z-score is on record?
Its z-score is 0.313.

For GGUCAUCAGAAUGUGAAAATT against Zfp354a, which z-score is on record?
The z-score was 0.232.

Which z-score does the source give for GGCCUUAGAACAAGGAAUATT against Cdk7 here?
The z-score was -0.769.

Which z-score does the source give for GGUCAAAGGGAAACAAGUUTT against Creb3l4 here?
The z-score was -2.02 (active).

Which z-score does the source give for GGAUAAAGAAGGACUCAAATT against Tpbpb here?
The z-score was -2.16 (active).

With GUGGACAUCCUCUCUGUCATT against Tmem54 as the sequence, how does the z-score read?
Its z-score is -2.23 (active).

For GGGUAGCUUUAAAUAAAGGTT against Olfr801, which z-score is on record?
Its z-score is 2.47 (active).

With GGAACUGUGAGACUUUUAGTT against Rabgap1 as the sequence, how does the z-score read?
The z-score was 0.532.

For GGGCAUGCUGCUUAUUGUGTT against Slc5a4b, which z-score is on record?
Its z-score is -0.8.

Which z-score does the source give for GCCAAGAGCACAUCUGCUATT against Suco here?
Its z-score is -1.65.

Which z-score does the source give for CCUGUAUACUAUCACUUGUTT against Casp8 here?
The z-score was 0.103.

Which z-score does the source give for GCAAGCAUGCUCAUAAAGATT against Cast here?
Its z-score is -0.142.

Which z-score does the source give for GGUCAUGGCUGGAUUUCUUTT against Olfr1462 here?
The z-score was -2.42 (active).

Which z-score does the source give for GGGACUGUACUCAUUUCUATT against Rnf138rt1 here?
The z-score was -0.67.

With GGGAAUCAUGAUAUGUUUCTT against Tmem186 as the sequence, how does the z-score read?
Its z-score is -0.217.

With CGGAACACCAAUAAGAGAATT against Hgd as the sequence, how does the z-score read?
The z-score was -0.667.

For GGAACAGGCCGAGUUAGUATT against Olfr414, which z-score is on record?
The z-score was 1.45.

Which z-score does the source give for CUCCGACCAUACUGGAAGATT against Arpp21 here?
Its z-score is -0.406.

With CCUCAGGUUAUUGAAUAUUTT against Rapgef6 as the sequence, how does the z-score read?
The z-score was 0.502.

Which z-score does the source give for CGGAAUCAUUCGGAAUGAGTT against Capza3 here?
The z-score was -1.01.

For CGCGACAGAAUCAGUACAATT against Hnf4g, which z-score is on record?
The z-score was 2.17 (active).

Which z-score does the source give for GGCACAACUGAUUUUGAAATT against Ifngr2 here?
Its z-score is -0.362.

Which z-score does the source give for GGGUUGUAUGGCUCAAAUATT against Olfr728 here?
The z-score was 0.734.

With GGAUUUUCUCUAUGCAGGCTT against Dcaf15 as the sequence, how does the z-score read?
Its z-score is 0.0862.

For CCCGGUUGUCUGGAUAUGATT against Map3k3, which z-score is on record?
Its z-score is -2.39 (active).

For “AACUAGCAAUAUGAUGGAGTT against Chic1”, which z-score is on record?
The z-score was -0.55.

For CCUGGAGAGUGAUACGUUCTT against Serpina1f, which z-score is on record?
Its z-score is -0.228.

Which z-score does the source give for UCGAGUGAAGCAGUCUCCATT against Fam189a1 here?
Its z-score is -2.13 (active).

Which z-score does the source give for GGUCACACCCACCAUUACGTT against Serpina11 here?
Its z-score is -0.765.

For GGCAGAUAUUUAGAUGAUGTT against Pdyn, which z-score is on record?
The z-score was -0.932.

For GGAAUUUGAAGCUGUCACUTT against Spata2, which z-score is on record?
Its z-score is -0.433.

For GGUUAUUAUGACCAAGAAATT against Sf3b1, which z-score is on record?
The z-score was -2.71 (active).

Which z-score does the source give for GGCCUGAAGACAGACAUGATT against C030016D13Rik here?
The z-score was -1.2.

With GGUUGAAGUCACAAAAGAATT against Prkg1 as the sequence, how does the z-score read?
The z-score was -0.619.

For CCUAUAAAGCUCUAAAGGATT against Caprin1, which z-score is on record?
Its z-score is 0.115.

Which z-score does the source give for CGUAUAUCGAUGAAGAUGATT against BC016579 here?
The z-score was -1.12.

Which z-score does the source give for GGCAUGUAGGGUUUUGUUUTT against 9830163H01Rik here?
Its z-score is -0.605.

For GCCACUCGGAGAUUUUUCATT against Slc15a4, which z-score is on record?
Its z-score is -0.6.

For GGAGCUGAAGCAAAGACAGTT against Svbp, which z-score is on record?
The z-score was -0.599.

Which z-score does the source give for GCAUAUGGCACCACAUUGUTT against Psg25 here?
The z-score was 0.0646.

For GCCAACCUGAAACCAUCUATT against Ptprg, which z-score is on record?
The z-score was 0.0567.
